The record followed here is paper PMC4336329 (PLoS ONE, 2015).

Molecules are shown by their SMILES. About 2,200 (0.71%) of roughly 310,000 compounds showed an effect of 50% or more. Effects have a minus sign here. This is one part of a sample in which strong results are shown more often than they occur.

Sequence of human ether-à-go-go-related gene (hERG) potassium channel (Q12809 whole entry, looked up): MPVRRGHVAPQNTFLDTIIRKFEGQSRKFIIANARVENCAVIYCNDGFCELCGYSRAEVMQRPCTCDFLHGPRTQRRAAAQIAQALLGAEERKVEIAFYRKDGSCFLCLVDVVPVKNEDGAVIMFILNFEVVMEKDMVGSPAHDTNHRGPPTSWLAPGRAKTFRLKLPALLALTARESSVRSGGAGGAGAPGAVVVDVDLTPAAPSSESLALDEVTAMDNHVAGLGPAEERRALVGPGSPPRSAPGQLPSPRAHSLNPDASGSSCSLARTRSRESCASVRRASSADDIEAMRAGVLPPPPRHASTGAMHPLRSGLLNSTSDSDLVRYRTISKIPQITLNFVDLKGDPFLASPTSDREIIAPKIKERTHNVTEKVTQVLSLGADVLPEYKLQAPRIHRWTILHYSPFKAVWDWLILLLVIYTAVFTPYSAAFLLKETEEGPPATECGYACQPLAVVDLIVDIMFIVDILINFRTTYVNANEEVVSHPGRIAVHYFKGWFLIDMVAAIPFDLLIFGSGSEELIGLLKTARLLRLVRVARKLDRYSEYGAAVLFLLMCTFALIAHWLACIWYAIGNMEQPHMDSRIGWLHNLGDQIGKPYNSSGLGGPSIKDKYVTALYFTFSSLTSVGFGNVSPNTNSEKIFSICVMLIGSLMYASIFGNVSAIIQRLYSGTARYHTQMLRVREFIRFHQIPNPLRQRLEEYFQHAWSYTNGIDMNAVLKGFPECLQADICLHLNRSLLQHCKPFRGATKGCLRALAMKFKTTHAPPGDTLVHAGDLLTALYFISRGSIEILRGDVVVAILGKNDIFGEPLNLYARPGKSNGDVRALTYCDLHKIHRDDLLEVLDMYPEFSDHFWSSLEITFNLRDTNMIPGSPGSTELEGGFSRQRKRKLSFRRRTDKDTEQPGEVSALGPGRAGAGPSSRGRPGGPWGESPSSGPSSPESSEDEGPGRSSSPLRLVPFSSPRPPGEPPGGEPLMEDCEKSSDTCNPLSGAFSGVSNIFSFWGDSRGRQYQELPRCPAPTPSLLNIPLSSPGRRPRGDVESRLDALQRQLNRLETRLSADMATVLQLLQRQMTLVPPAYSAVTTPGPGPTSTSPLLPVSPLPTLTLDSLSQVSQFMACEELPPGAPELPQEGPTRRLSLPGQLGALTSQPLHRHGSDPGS

The test concerns the target human ether-à-go-go-related gene (hERG) potassium channel (human, UniProt Q12809). Description: primary screen, population patch clamp on CHO cells stably expressing hERG; higher = less effect of the substance.
Consider `Cc1ccc(S(=O)(=O)N(C(=O)c2ccncc2)c2ccc3oc4c(c3c2)CCCC4)cc1[N+](=O)[O-]`, for which the “hERG current change (%, negative = inhibition) at 1uM” value is listed as 19.2%.
With `O=C(O)C(=O)O.c1ccc(CCN(Cc2ccccc2)C2CCN(C3CCCC3)CC2)cc1` the figure was -68.9%; with `O=C(CNC(=O)c1ccc(Br)cc1)NCC(=O)OCC(=O)c1ccccc1`, 9.69%; with `COC(=O)c1ccc(NC(=O)CCN2CCN(CCC(=O)Nc3ccc(C(=O)OC)cc3)CC2)cc1`, 1.76%.
With `CN(C/C=C/c1ccccc1)Cc1cccc2ccccc12.Cl`, the “hERG current change (%, negative = inhibition) at 1uM” value was found to be 5.76%.
Take `COc1cc(/C=N/NC(=O)C2CCN(CC(O)COCc3ccccc3)CC2)ccc1O` (stereo not shown): the “hERG current change (%, negative = inhibition) at 1uM” value is given as -63.6%.
`Cl.O=C(CCN1CCN(c2ccccc2F)CC1)c1ccc(Br)cc1`: the “hERG current change (%, negative = inhibition) at 1uM” value is recorded as -40%.
For the compound `O=C(c1cc2cc([N+](=O)[O-])ccc2oc1=O)N1CCOCC1`, the “hERG current change (%, negative = inhibition) at 1uM” value was 7.86%.
On to `CC(CCc1ccccc1)NC(=O)COC(=O)c1ccc([N+](=O)[O-])cc1` (stereo not shown), for which the “hERG current change (%, negative = inhibition) at 1uM” value was 5.37%.
With `Cc1cc(C)c(S(=O)(=O)Cc2ccc(Cl)cc2)c(=O)[nH]1` the figure was 9.42%; with `Cc1cc(C(=O)NC2CCCc3c2cnn3-c2ccc(C(C)(C)C)cc2)nn1C` (stereo not shown), 16.5%; with `CCOC(=O)C1CCCN(Cc2nc(N)nc(Nc3ccccc3)n2)C1` (stereo not shown), -18.6%.
With `CCOc1ccc(NC(=S)N2CCC(NC(=O)c3ccccc3)CC2)cc1` the figure was -3.48%.
As for `O=C(CSc1ccccc1)Nc1ccc2c(c1)OCCO2`, the figure is 8.08%; as for `COc1cc2c(c(OC)c1OC)-c1c(cc3c(c1OC)OCO3)C[C@H](C)[C@@](C)(O)C2`, 17.5%; as for `CSc1ccc(C(=O)C2CCCN(Cc3cnc(SC)nc3)C2)cc1` (stereo not shown), -33.7%.
As for `COCCCNC(=O)c1ccc(OC)c(OC2CCN(C(C)C)CC2)c1`, the “hERG current change (%, negative = inhibition) at 1uM” value was determined as 14.6%.
As for `Oc1ccc2ccccc2c1Br`, the figure is 12.1%.
With `CCOC(=O)C1(Cc2ccccc2)CCN(Cc2cccn2-c2cccnc2)CC1`, the “hERG current change (%, negative = inhibition) at 1uM” value was 1.67%.
With `Cc1cccnc1NC(=S)NCCc1ccccc1` the figure was -3.36%; with `Cc1ccc(S(=O)(=O)N2CCCC2CNC(=O)C(=O)NCCN2CCOCC2)cc1` (stereo not shown), 16.8%; with `CCCCCC(=O)Nc1ccc(N2CCN(CC)CC2)c(Cl)c1`, -55.6%.
As for `COc1ccc(C(=O)C2CCN(C(=O)c3ccc(OC)cc3)CC2)cc1`, the figure is -76%.
For the compound `O=C1CC2(CCN(C(=O)c3c(F)cccc3Cl)CC2)Oc2ccccc21`, the “hERG current change (%, negative = inhibition) at 1uM” value is -4.7%.
As to `C=CCNC(=O)/C(=C\c1ccc(OC)cc1)NC(=O)c1ccc([N+](=O)[O-])cc1`, the “hERG current change (%, negative = inhibition) at 1uM” value was -64.7%.
Turning to `O=C(CSc1ccccc1)N1CCCC(N2CCN(c3ccc(F)cc3)CC2)C1` (stereo not shown), the “hERG current change (%, negative = inhibition) at 1uM” value was -56%.
As for `COc1cc(Cl)cc(/C=C/c2ccc3ccccc3n2)c1OC(C)=O`, the figure is 16.6%.
As for `O=C(CCN1CCN(CC(=O)Nc2ccccc2F)CC1)Nc1ccccc1F`, the figure is -38.4%; as for `COc1ccc(CCNC(=O)c2c(O)c3cccc4c3n(c2=O)CC4)cc1OC`, -6.66%; as for `Cn1c(SCCCC(=O)c2ccc(F)cc2)nnc1-c1ccncc1`, -38.5%.
On to `Cc1ccc(OCC(=O)Nc2cc(-c3nn4c(C)nnc4s3)ccc2C)cc1`, for which the “hERG current change (%, negative = inhibition) at 1uM” value is given as -2.75%.
With `Cc1ccc2c(c1)Oc1ccc(NC(=O)CCCl)cc1C(=O)N2`, the “hERG current change (%, negative = inhibition) at 1uM” value is 3.94%.
For the compound `Cc1ccc2c(c1)N(C(=O)CCC(=O)NCCCN1CCC(Cc3ccccc3)CC1)CCO2`, the “hERG current change (%, negative = inhibition) at 1uM” value is reported as -78.7%.
`CCOc1ccc(-c2cc(C)[n+](CCc3ccc(OC)c(OC)c3)c(-c3ccc(OCC)cc3)c2)cc1.[O-][Cl+3]([O-])([O-])[O-]`: the “hERG current change (%, negative = inhibition) at 1uM” value is on record as -70.1%.
As for `CN(CC(=O)N1CCCCCC1)S(=O)(=O)c1ccc(Br)cc1`, the figure is 0.738%; as for `O=C(Cn1nnc2ccccc21)N1CCCCC1`, 2.74%; as for `Br.CC(C)(C)c1ccc(CN2C3=NCCCN3c3ccccc32)cc1`, -79.7%.
With `COc1ccc(C2c3ccc4ccccc4c3Oc3ncn(CCN(C)C)c(=N)c32)cc1` (stereo not shown), the “hERG current change (%, negative = inhibition) at 1uM” value stood at -40.1%.
With `COc1nc(OC)nc(N2CCC(C(=O)NCc3ccco3)CC2)n1` the figure was -0.721%; with `COc1cccc(C(=O)OCC(=O)NC(C)CCc2ccccc2)c1O` (stereo not shown), 13.8%; with `COc1ccc(CCN(C)C2CCCN(S(=O)(=O)c3ccc(C)cc3)C2)cc1OC` (stereo not shown), -82.1%.
For the compound `CCN(C(=O)CSc1ncnc2c1cnn2-c1ccccc1)C1CCS(=O)(=O)C1` (stereo not shown), the “hERG current change (%, negative = inhibition) at 1uM” value is 9.57%.
As to `COc1ccc(C(=O)C2CCCN(Cc3c(C)[nH]c4ccccc34)C2)c(OC)c1` (stereo not shown), the “hERG current change (%, negative = inhibition) at 1uM” value is listed as -28.6%.
With `O=C(Nc1ccc(C(=O)N2CCOCC2)cc1)c1cccs1` the figure was 20.3%.
Take `S=C(NCc1ccncc1)Nc1ccccc1`: the “hERG current change (%, negative = inhibition) at 1uM” value is given as 7.34%.
Consider `c1ccc(-c2nn3nnnc3c3ccccc23)cc1`, for which the “hERG current change (%, negative = inhibition) at 1uM” value is -82.9%.
As for `CCc1nnc(N2C(=N)SCC2=O)s1`, the figure is 4.71%; as for `O=C(O)c1ccc(CSc2nnnn2-c2ccc(F)cc2)cc1`, 6.99%.
With `CCC1(C)Cc2ccccc2-c2nc3n(c(=O)c21)CCS3` (stereo not shown) the figure was 12%; with `CC(C)Oc1ccc(C(=O)OCC(=O)NCCNC(=O)COC(=O)c2ccc(OC(C)C)cc2)cc1`, 8.62%; with `COCC(C)n1c(C)cc(C(=O)CSc2nnnn2C2CCCC2)c1C` (stereo not shown), 5.12%.
Consider `O=C(COC(=O)Cc1cccc(C(F)(F)F)c1)NC1CC1`, for which the “hERG current change (%, negative = inhibition) at 1uM” value is listed as 10.7%.
On to `CCOC(=O)c1cnc2ccccc2c1NCc1ccco1`, for which the “hERG current change (%, negative = inhibition) at 1uM” value is given as -14.7%.
As for `O=C(NCc1ccccc1Cl)C1CCN(S(=O)(=O)c2ccc(-n3cnnn3)cc2)CC1`, the “hERG current change (%, negative = inhibition) at 1uM” value was found to be -3.01%.
`Cc1ccc(C(=O)N2NC(c3ccc(F)cc3)C3C(=O)N(c4ccc(C)c(C)c4)C(=O)C32)cc1` (stereo not shown): the “hERG current change (%, negative = inhibition) at 1uM” value is 10.6%.
As for `Cc1ccc(C(=O)N/C(=C\c2ccc(-c3cccc([N+](=O)[O-])c3)o2)C(=O)NCCCN(C)C)cc1`, the “hERG current change (%, negative = inhibition) at 1uM” value turned out to be -27.5%.
As for `CCOCCCN(C)C1CCN(C(=O)c2oc3ccccc3c2NC(=O)COc2cccc(C)c2)CC1`, the figure is -62.4%; as for `O=C1/C(=C/c2cccc(Cl)c2)CSc2sccc21`, 16%.
As for `CC(C)(C)NC(=O)C1Cc2ccccc2CN1S(=O)(=O)c1ccc(F)cc1` (stereo not shown), the figure is 3.91%.
As to `OC(COC(c1ccc(Cl)cc1)c1ccc(Cl)cc1)CN1CCCC1` (stereo not shown), the “hERG current change (%, negative = inhibition) at 1uM” value is recorded as -75.2%.
As for `CC(=O)c1ccc(NC(=O)CSc2n[nH]c(-c3cccnc3)n2)cc1`, the figure is 14.1%; as for `O=C(O)c1cccc(-n2cc(-c3cccc(C(F)(F)F)c3)cn2)c1`, 4.88%.
As to `COc1cc(Cl)nn(-c2ccccc2)c1=O`, the “hERG current change (%, negative = inhibition) at 1uM” value was 13.3%.
For the compound `CCOC(=O)c1cnc2c(C(=O)OC)cccc2c1NCc1ccco1`, the “hERG current change (%, negative = inhibition) at 1uM” value is on record as -71.4%.
Regarding `O=C(N/C(=C\c1cccs1)C(=O)N1CCOCC1)c1ccco1`, the “hERG current change (%, negative = inhibition) at 1uM” value is reported as -2.36%.
With `O=C1c2ccccc2C(=O)N1/N=C/c1ccc(O)c(O)c1` the figure was 13.9%; with `CN1CCC(N(C)CC(O)c2ccccc2)CC1.O=C(O)C(=O)O` (stereo not shown), 1.81%.
As for `CN(C)S(=O)(=O)c1cccc(C(=O)OCC(=O)N2CCCC2=O)c1`, the figure is 12.1%.
With `COc1ccc(-c2nnn(Cc3nc(N)nc(N4CCOCC4)n3)n2)cc1OC` the figure was 3.65%; with `Cc1sc(NC(=O)c2ccccc2F)c(CN2CCCCC2)c1C`, 9.65%.
As to `CC(=O)Nc1ccc(Nc2c3c4c(cccc4n(C)c2=O)C(=O)c2ccccc2-3)cc1`, the “hERG current change (%, negative = inhibition) at 1uM” value was found to be 10.6%.
As for `CCN(CC)C(=O)C1CCN(Cc2ccc(OCc3ccccc3)cc2)CC1.O=C(O)C(=O)O`, the figure is -13.3%; as for `CCc1ccc2c(CN3CCOCC3)cc(=O)oc2c1`, -4.5%.
With `CC(=O)Nc1ccc(S(=O)(=O)Nc2ccc(S(=O)(=O)N3CCCC3)cc2)cc1` the figure was 4.58%; with `COc1cc2c(cc1OC)CN(S(C)(=O)=O)CC2`, 16.5%.
Regarding `CCCc1cc(C(=O)N2CCCC(N3CCN(c4ccc(F)cc4)CC3)C2)no1` (stereo not shown), the “hERG current change (%, negative = inhibition) at 1uM” value is recorded as -74.1%.
As for `N=c1c2c(-c3ccccc3)c(-c3ccccc3)n(Cc3ccccc3)c2ncn1CCO`, the figure is 0.416%; as for `CCN1CCN(C(CNS(=O)(=O)c2ccc(OC)c(C)c2)c2cccnc2)CC1` (stereo not shown), -27.5%; as for `CCOC(=O)C1(CCOc2ccccc2)CCN(Cc2ccc(C)s2)CC1`, -65.4%.
Take `CCCCn1cnc2c(c(-c3ccccc3)c(-c3ccccc3)n2Cc2ccco2)c1=N`: the “hERG current change (%, negative = inhibition) at 1uM” value was -45.6%.
Consider `CCC(=O)N(CC)c1nc(-c2cc(OC)ccc2OC)cs1`, for which the “hERG current change (%, negative = inhibition) at 1uM” value is recorded as 12.9%.
On to `O=C(/C=C/c1ccc([N+](=O)[O-])cc1)NCCN1C(=O)S/C(=C\c2ccc(F)cc2)C1=O`, for which the “hERG current change (%, negative = inhibition) at 1uM” value worked out at 2.19%.
With `CCCCCCN1C2=NCCCN2c2ccccc21.Cl` the figure was -73.7%; with `CCOC(=O)C1(CCc2ccccc2)CCN(Cc2cccc3nccnc23)CC1`, -19.3%.
With `COc1ccc(OC)c(-c2cc(C(=O)NCc3ccc(Cl)cc3)no2)c1` the figure was 12.1%; with `CCCCn1c(=N)n(CC(O)COc2cccc(C)c2)c2ccccc21.Cl` (stereo not shown), -59.8%; with `CCS(=O)(=O)N1CCN(c2ccnc3cc(Cl)ccc23)CC1`, -67.4%.
For the compound `Cl.Oc1ccc(CCNc2c3ccccc3nc3ccccc23)cc1O`, the “hERG current change (%, negative = inhibition) at 1uM” value is recorded as -3.93%.
